# Results published in PubChem BioAssay (Tox21).
# Results filed as inconclusive are left out. The source made the active and inactive calls. Calls come from the whole dose curve; as a rule, active = well fitted cell-killing curve with a large enough effect in the repeat runs; inconclusive = weak or mixed curves, or effect the other way; inactive = no such curve, though single readings can be large or run the other way.
# Assay: qHTS assay to identify small molecule antagonists of the glucocorticoid receptor (GR) signaling pathway - cell viability counter screen (AID 720693); note: nearly all actives have a fitted effect of over 55% in size
# Settings: GR-bla HeLa viability, CellTiter-Glo luminescence, 18 h, with 5 nM dexamethasone present; series mostly up to 58.5 µM; viability change, negative = cytotoxic: at the top concentration
# Description: National Center for Advancing Translational Sciences [NCATS]
# NIH Chemical Genomics Center [NCGC]
# U.S. Environmental Protection Agency [EPA]
# National Institutes of Environmental Health Sciences [NIEHS]
# National Toxicology Program [NTP]
# U.S. Food and Drug Administration [FDA]
# The Glucocorticoid receptor (GR) is one of the members of the nuclear receptor family of ligand-dependent transcription factors. GR plays a critical role in carbohydrate, protein and lipid metabolisms and programmed cell death. CellSensor GR-bla HeLa cell line (Invitrogen) contains a beta-lactamase reporter gene under the control of the glucocorticoid response element stably integrated into HeLa cells, a cervical cancer cell line that expresses glucocorticoid receptor. The activation of the reporter gene under culture conditions can be detected by fluorescence intensity. This cell line has been used to screen the Tox21 10K compound library and to identify the compounds that inhibit the GR signaling. The cytotoxicity of the Tox21 compound library against the GR-bla HeLa cell line was tested in parallel by measuring the cell viability using CellTiter-Glo assay in the same wells.
# Tox21 Assay Protocol Summary:
# The GR-bla HeLa cells were dispensed at 1500 cells/5 ul/well in 1536-well black wall/clear bottom plates using a Multidrop Combi (ThermoFisher Scientific, Waltham, MA) dispenser. After the assay plates were incubated at a 37 C/5% CO2 incubator for 4 hours, 23 nL of compounds dissolved in DMSO, positive controls or DMSO only was transferred to the assay plate by a pintool station (Kalypsys, San Diego, CA), followed by addition of 1 uL of dexamethasone (5 nM, final concentration in the well). The plates were incubated at 37 C for 18 hours. After 1 uL of LiveBLAzerTM B/G FRET substrate was added using a Flying Reagent Dispenser (Aurora Discovery, San Diego, CA), the plates were incubated at room temperature (RT) for 2 hours, and fluorescence intensity was measured by an Envision plate reader (PerkinElmer, Shelton, CT). After measurement of bla assay, 3 ul CellTiter-Glo (Promega, Madison, WI) was added to measure the cytotoxicity and the plates were then incubated at RT for 30 min. The luminescence was measured using a ViewLux (Perkin Elmer) plate reader.
# % is set by controls: 0 for no effect and ±100 for the full control effect; potency is the fitted concentration of half-maximal effect.
Compound,"viability change, negative = cytotoxic",Potency
C[C@H]1O[C@H](OC2[C@@H](O)[C@@H](O)C(O)[C@H](O)[C@H]2O)[C@@H](N)C[C@@H]1N=C(N)C(=O)O (stereo not given in full),9.9% (inactive),
COc1ccccc1N1CCNCC1,-8.38% (inactive),
C[N+](C)(C)CCOC(=O)C(O)(c1ccccc1)c1ccccc1,-9.52% (inactive),
C[N+](C)(C)CC1CO1 (stereo not given),-2.22% (inactive),
O=C(N[C@H]1CN2CCC1CC2)c1ccc2c(c1)OCCO2,-0.552% (inactive),
CC(C)(C)CC(C)(C)c1ccc(O)cc1,,24.5 µM (active)
CC(Oc1cccc(Cl)c1)C(=O)O (stereo not given),2.9% (inactive),
O=C(O)c1cc(I)cc(I)c1I,-3.91% [at 78.9 µM] (inactive),
CC[N+]1(C)CCCC(OC(=O)C(O)(c2ccccc2)c2ccccc2)C1 (stereo not given),4.45% (inactive),
O=C(O)c1cc(Cl)ccc1Cl,23.2% (inactive),
Nc1ccccc1C(=O)OCCc1ccccc1,,inactive
CN(C1CCCCC1)C1CCCCC1,1.33% (inactive),
CN1CC[C@]23c4c5ccc(O)c4O[C@H]2[C@@H](O)CC[C@H]3[C@H]1C5,1.9% (inactive),
CC(C)CCCCCCCOC(=O)c1ccccc1C(=O)OCCCCCCCC(C)C,1.43% (inactive),
COc1cc(C[C@@H](C)N)c(OC)cc1Br,-6.75% [at 78.9 µM] (inactive),
CC(C)C1(C)N=C(c2ncccc2C(=O)O)NC1=O (stereo not given),-3.64% (inactive),
O=C(Cl)OCCOCCOC(=O)Cl,0.81% (inactive),
C=CCOC(=O)C(C)(C)OC(=O)c1cc(-n2c(=O)cc(C(F)(F)F)n(C)c2=O)ccc1Cl,5.33% (inactive),
CCC[N+](CCC)(CCC)CCC,7.12% (inactive),
CN[C@@H](C)[C@H](O)c1ccccc1,-1.12% (inactive),

Compound,"viability change, negative = cytotoxic",Potency
CC(C)[C@@H](C(=O)O[C@@H](C#N)c1cccc(Oc2ccccc2)c1)c1ccc(Cl)cc1,,inactive
CCOC(=O)NC(O)C(Cl)(Cl)Cl (stereo not given),17.6% (inactive),
CN1C(=O)CN=C(c2ccccc2)c2cc([N+](=O)[O-])ccc21,-17.4% (inactive),
FC(Cl)(Cl)C(F)(Cl)Cl,-3.36% [at 78.9 µM] (inactive),
CC(C)c1ccc(NC(=O)N(C)C)cc1,-0.0674% (inactive),
C=CC(=O)OCC,-3.43% [at 78.9 µM] (inactive),
CC(C)(C)NCC(O)c1ccccc1Cl (stereo not given),-3.03% (inactive),
CCN(C(C)=O)c1cccc(-c2ccnc3c(C#N)cnn23)c1,13.3% (inactive),
CCCCOC(=O)CCC(=O)OCCCC,-0.382% (inactive),
Clc1ccccc1,-15.5% (inactive),
CCC(C)(C)O,-2.74% (inactive),
Cc1cnc(C2=NC(C)(C(C)C)C(=O)N2)c(C(=O)O)c1 (stereo not given),-0.0798% (inactive),
CCOc1cccc(C2(N3CCN(c4ccccc4)CC3)CCC(C)CC2)c1 (stereo not given),-2.14% (inactive),
FC(F)OC(F)(F)C(F)Cl (stereo not given),,inactive
NCCc1cc(O)c(O)cc1O,-0.173% (inactive),
CC(C)OC(=O)Cc1ccccc1,-3.76% [at 78.9 µM] (inactive),
O=C=NC1CCCCC1,-8.08% (inactive),
CC(Cc1ccccc1)NCc1ccccc1Cl (stereo not given),-0.697% (inactive),
O=[N+]([O-])O[C@H]1CO[C@H]2[C@@H]1OC[C@H]2O[N+](=O)[O-],-0.0939% (inactive),
OCC1CO1 (stereo not given),,inactive
